# MBD2 inh = inhibitors of MBD2 binding to methylated DNA, primary screen, biochemical, TR-FRET, DNA-binding domain, human; AID 686964, 2013; 370,000 tested, 0.31% active; inhibition, % at 4.4 µM; MBD2 binding to methylated oligonucleotide; Methyl-CpG-binding domain protein 2 (Homo sapiens), Q9UBB5; in the data active = inhibition above about 13%
# Rin1-Abl PPI inh = inhibitors of Rin1-Abl protein binding, primary screen, biochemical, TR-FRET; inhibition, % at 7.35 µM; Tyrosine-protein kinase ABL1 (Homo sapiens) + Ras and Rab interactor 1 (Homo sapiens), …; 360,000 tested, 0.4% active; AID 588664, 2011; in the data active = inhibition above about 5%, passing the limit was not always enough
# Neddyl block = inhibitors of cullin neddylation, primary screen, biochemical, TR-FRET, uHTS, NAE and Ubc12; calls only at 25 µM; 360,000 tested, 0.58% active; in the data active = inhibition above about 36%
# proKLK7 act = proKLK7 zymogen activators, primary screen, biochemical, fluorescence intensity. purified proKLK7, EDANS-DABCYL substrate fluorescence; 100% is mature enzyme control, 0% vehicle. activation, % at 7 µM. 370,000 tested, 0.9% active;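 active = activation above the mean of all tested compounds plus 3 SD, computed per campaign excluding outliers beyond control limits, cut at about 13% in these data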
# UHRF1 MBD2 ctr = UHRF1 methylated DNA binding inhibitors, primary screen, counter-screen for MBD2 inhibitor project, biochemical, TR-FRET, human UHRF1, single concentration; E3 ubiquitin-protein ligase UHRF1 (Homo sapiens), Q96T88; UHRF1 binding to methylated oligo; inhibition, % at 4.4 µM; 370,000 tested, 0.75% active; AID 687016, 2013; in the data active = inhibition above about 21%;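 note: UHRF1 SRA domain binding a hemimethylated CpG hairpin DNA probe; 0% = median of test compound wells and 100% = reference inhibitor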
# LEDGF integ inh = blockers of LEDGF/p75-dependent integrase strand transfer – biochemical, TR-FRET, high throughput, primary screen; HIV-1 integrase (with human LEDGF/p75); inhibition, % at 3.7 µM; TR-FRET IN-LEDGF/p75 DNA integration, Eu/Cy5; 370,000 tested, 0.64% active;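 active = inhibition above the screen-wide mean plus 3 SD, cut at about 13% in these data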;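 note: signal is the Cy5 over europium emission ratio at 671 and 618 nm; 0% = plate median of compound wells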
# Numbers without * were called inactive; i = inactive; x = no result shown; + = active, no number. Sampled rows, rich in hits. Any-hit rate of the full collection: about 3.1%.
SMILES,MBD2 inh,Rin1-Abl PPI inh,Neddyl block,proKLK7 act,UHRF1 MBD2 ctr,LEDGF integ inh
O=C(NC(c1ccc(Cl)cc1)c1ccsc1)C1CCN(Cc2cccc(Cl)c2)CC1 (stereo not drawn),0.4,1.7,i,0.0,-0.9,3.6
COc1ccc(NC(=O)c2cc3ccc(O)cc3o/c2=N\O)cc1,-1.4,0.2,i,-1.5,2.2,-6.6
O=C(COc1ccccc1)Nc1nnc(-c2ccccc2)o1,3.1,4.3,i,-0.5,-1.6,0.4
O=C1CS/C(=N\N=C\c2ccccc2Cl)N1CC1CC1,10.9,1.3,i,0.5,24.7*,0.8
CN1Cc2c(N3CCOCC3)nc3sc(C(=O)c4ccc(Br)cc4)c(N)c3c2CC1(C)C,4.2,-2.7,+,-1.1,3.4,2.0
CCOc1ccc(-c2cc(C(=O)N3CCCC3)c3ccccc3n2)cc1,x,0.7,x,x,x,x
CCN(CC)c1c2c(c(C#N)c3nc4ccccc4n13)CCC2,4.2,-5.7,i,0.0,1.1,-0.8
CC[C@@]12C(=O)N(c3cccc(F)c3)C(=O)N1[C@H](c1cccc(C)c1)[C@@H]1C(=O)N(Cc3ccccc3)C(=O)[C@@H]12,-3.6,3.6,i,0.5,-4.2,-2.5
Cc1ccc2ccc(C(Nc3ccccc3)c3ccccc3)c(O)c2n1 (stereo not drawn),-5.1,x,i,0.4,-2.6,2.9
CCc1nc(Sc2nnnn2-c2ccccc2)c2c3c(sc2n1)CCCC3,2.3,0.1,i,-1.6,41.8*,-5.3
O=C(O)CCNc1ccc(NCCC(=O)O)c2c1C(=O)c1ccccc1C2=O,2.3,-7.2,i,0.3,39.9*,-7.6
CC[C@@]12C(=O)N(c3ccccc3)C(=O)N1[C@H](c1cccc(C)c1)[C@@H]1C(=O)N(Cc3ccccc3)C(=O)[C@@H]12,7.3,1.1,i,0.6,24.0*,9.8
Cn1c(=O)c2c(nc(NCc3ccco3)n2Cc2ccc(Cl)cc2Cl)n(C)c1=O,1.6,-1.0,i,-0.5,1.2,0.2
CC1C(=O)CC2C3(C)CCC2(C(C)C(=O)O)C(=O)C13 (stereo not drawn),1.1,-3.7,i,-0.2,-0.6,0.7
CCOc1ccc(Br)cc1S(=O)(=O)Nc1cccc(S(=O)(=O)N(C)c2ccccc2)c1,-3.8,-1.1,i,0.5,22.9*,1.0
COc1ccc(NS(=O)(=O)c2cccc(C(=O)NCC3(N4CCCCC4)CCCCC3)c2)cc1,3.5,1.4,i,-0.5,25.1*,3.0
CC[C@]12c3[nH]c4cc(-c5ccco5)ccc4c3CCN1C(=O)[C@@H](CC(=O)NC(C)(C)C)C[C@@H]2C(=O)N1CCN(C(=O)c2ccco2)CC1,1.6,-0.2,x,115.8*,0.9,4.5
O=C(c1ccc(Cl)c(S(=O)(=O)NCc2ccccc2)c1)N1CCN(c2ccccn2)CC1,x,-0.7,i,x,x,x
CCCN(CC(=O)Nc1ccccc1C)C(=O)c1ccc(-c2ccc(C(C)=O)cc2)o1,x,1.0,+,x,x,x
C/C(=N\NC(=S)NCC(C)(C)C)c1cc(F)cc(F)c1O,7.8,2.1,+,-0.5,0.6,1.0
COc1cccc(/C=N/NC(N)=S)c1OCc1ccccc1Cl,0.8,5.9,i,-0.1,-3.4,5.4
O=C(O)c1ccc(NC(=O)c2ccc(COc3ccccc3)o2)cc1,0.8,0.8,i,-0.4,25.8*,-0.2
COc1ccc(CNC(=O)C[C@H]2C[C@H](C(=O)N3CCCCC3)[C@@]3(C)c4[nH]c5cc(-c6ccco6)ccc5c4CCN3C2=O)cc1OC,4.8,-4.7,x,67.9*,-0.9,-0.8
COc1cccc2[nH]c3c(N4CCCCC4)ncnc3c12,0.0,-1.1,+,8.4,-1.3,-2.8
Cc1noc(C)c1-c1ccc(C(=O)NCC2CC2)c2occc12,-0.1,3.1,i,0.5,-1.0,0.2
SMILES,MBD2 inh,Rin1-Abl PPI inh,Neddyl block,proKLK7 act,UHRF1 MBD2 ctr,LEDGF integ inh
CCOc1ccc(N(C)Cc2cc(=O)oc3ccc(OCC)cc23)cc1,2.9,-0.8,i,3.9,21.7*,-1.9
CCCCCCCCNC(=O)C1CSCCS(=O)(=O)N1Cc1ccc(F)cc1 (stereo not drawn),-2.0,x,x,0.0,-0.7,0.1
CC12CCC(C(=O)N(CC(O)CN3CCN(Cc4ccccc4)CC3)C1=O)C2(C)C (stereo not drawn),9.1,-3.1,i,0.7,24.1*,2.2
CC(CNC(=O)CC[C@H]1O[C@@H](n2cnc3c(NC(=O)c4ccccc4)ncnc32)[C@H](O)[C@@H]1O)c1ccccc1 (stereo partly drawn),-0.4,2.7,i,-0.4,27.0*,1.0
CCCCCc1nnc(NC(=O)c2ccc3nc[nH]c3c2)s1,2.4,0.3,i,0.1,57.5*,-1.7
Cc1ccc(/C=N/Nc2ccnc3cc(Cl)ccc23)c(C)c1,1.0,2.4,+,-0.3,-0.7,-0.7
O=C(CN1C(=O)c2cccnc2Oc2ccc(Cl)cc21)NCCC1=CCCCC1,-1.6,-2.5,i,-0.1,-3.3,1.9
O[C@H](COc1ccc(C(F)(F)F)cc1)CN1CCC(C(O)(c2ccccc2)c2ccccc2)CC1,-0.9,x,x,0.1,-3.0,0.2
CC(C)c1ccc(S(=O)(=O)N2CCN(CC(=O)c3ccc(O)c(O)c3)CC2)cc1,-5.1,2.1,i,-0.3,2.3,36.0*
Cc1cc2oc(=O)cc(CN3CCCCC3)c2cc1Cl,1.5,-1.4,i,-0.5,-3.7,-10.1
COCCCNC(=O)C[C@H]1C[C@@]2(C(=O)OC)C(=C[C@H](C3CCCC3)O[C@@H]2C)N(Cc2cccc3ccccc23)C1=O,-6.2,x,x,0.6,-1.5,3.8
O=C1CN(C(=O)C2CCCC2)CCN1,-0.1,0.8,i,-0.5,63.3*,-1.3
COc1cccc(N2CCN(C(=O)CN3C(=O)NC(C)(c4ccc5ccccc5c4)C3=O)CC2)c1 (stereo not drawn),-0.9,3.0,i,0.5,-0.8,-4.5
Cc1nnc2ccc(-c3ccc(NS(=O)(=O)c4ccc(Cl)s4)cc3)nn12,-4.8,-4.3,+,0.8,-1.9,-6.7
COCCCNC(=O)Cc1c(C)c2c(cc(C)c3c(C(C)(C)C)coc32)oc1=O,2.4,-1.3,x,-11.6,3.6,-2.7

# Source: PubChem
